Measured values taken from PubChem BioAssay (NCATS).
Records with an inconclusive call do not appear. Entries that show only a call come without a potency. Calls of active or inactive are those of the source. Unless noted, calls follow the shape of the dose curve; as a rule, active = well fitted curve in the direction sought with a large enough effect; inconclusive = small, poorly fitted or top-dose-only effect, or another doubt; inactive = no such curve, though single readings can be large; an effect the other way counts as inactive or inconclusive.

Experiments:
[1] = target: Cytochrome P450 3A4 (Homo sapiens) (UniProt P08684); assay: qHTS Assay for Inhibitors and Substrates of Cytochrome P450 3A4 (AID 884); also: nearly all actives have a fitted effect of over 50% in size
Method in brief: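 20 nM human CYP3A4 with 25 uM Luciferin-PPXE (at KM) in 200 mM KPO4, preincubated 10 min with compound; NADPH regeneration started a 60 min RT reaction. Luciferin detected by luminescence, normalized to 57 uM ketoconazole as full inhibition.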

[2] = Confirmation and Secondary Assay for Modulators of Hemoglobin Beta Chain Splicing at IVS2 654 locus (AID 910);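 also: HeLa cells stably carrying EGFP split by mutant beta-globin IVS2-654 intron; per-well total GFP intensity by laser scanning cytometry after 2-day treatment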
Method in brief: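 Readout: per-well total peak green fluorescence (488 nm ex, 500–520 nm em) from objects 5–250 µm, reflecting correct splicing of an EGFP-654 reporter. Compounds were applied for 2 days at 37 °C to overnight-plated HeLa EGFP-654 cells; controls were DMSO and 500 nM IVS2-654 PNA.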

[3] = Confirmation and Secondary Assay for Modulators of Hemoglobin Beta Chain Splicing at IVS2 705 locus (AID 930);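 also: HeLa cells stably expressing the EGFP-705 splicing reporter; GFP fluorescence per well restored by corrected splicing of the IVS2-705 intron in EGFP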
Method in brief: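 Secondary splice-site specificity test uses HeLa expressing CMV-driven EGFP interrupted by IVS2-705; cells were treated 2 days at 37C with 500 nM antisense PNA as positive control.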

[4] = qHTS Assay for Lipid Storage Modulators (AID 1519; calls by dose curve); conditions: Drosophila S3 cells, BODIPY lipid droplet/cell ratio, laser cytometry, cells loaded with oleic acid; for activity change, negative = inhibition: at 57.5 µM (top of the series)
Method in brief: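 Cells seeded at 5,000 per well were treated with compounds over a concentration series and loaded with oleic acid (400 uM, as added). Lipid droplet fluorescence (488 nm excitation, 500-530 nm channel) was read by laser-scanning cytometry and normalized to 20 uM Triacsin C.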

[5] = target: Ubiquitin carboxyl-terminal hydrolase 1 (Homo sapiens) (UniProt O94782); assay: Inhibitors of USP1/UAF1: Pilot qHTS (AID 504865);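 also: rhodamine fluorescence freed from ubiquitin-rhodamine substrate followed over time; top concentration of the series differs between compounds; nearly all actives have a fitted effect of over 35% in size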
Method in brief: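 Enzyme-free wells gave the negative control, while test wells held 1nM USP1/UAF1 preincubated with compound for 15 min at room temperature. Ub-Rho at 150nM final started the reaction, and fluorescence at 480/540 nm was recorded kinetically.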

[6] = target: Cytochrome P450 3A4 (Homo sapiens) (UniProt P08684); assay: qHTS Assay for Activators of Cytochrome P450 3A4 (AID 885); also: nearly all actives have a fitted effect of over 65% in size
Method in brief: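 Quantitative HTS format: compounds preincubated with 20nM human CYP3A4 and Luciferin-PPXE substrate at KM, reaction started by NADPH regeneration, stopped after 60 min, luciferase luminescence read 20 min later.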

[7] = measured here: cell count channel max response
[8] = measured here: lipid channel max response

Sequence of Ubiquitin carboxyl-terminal hydrolase 1 (Homo sapiens) (O94782 whole entry, looked up): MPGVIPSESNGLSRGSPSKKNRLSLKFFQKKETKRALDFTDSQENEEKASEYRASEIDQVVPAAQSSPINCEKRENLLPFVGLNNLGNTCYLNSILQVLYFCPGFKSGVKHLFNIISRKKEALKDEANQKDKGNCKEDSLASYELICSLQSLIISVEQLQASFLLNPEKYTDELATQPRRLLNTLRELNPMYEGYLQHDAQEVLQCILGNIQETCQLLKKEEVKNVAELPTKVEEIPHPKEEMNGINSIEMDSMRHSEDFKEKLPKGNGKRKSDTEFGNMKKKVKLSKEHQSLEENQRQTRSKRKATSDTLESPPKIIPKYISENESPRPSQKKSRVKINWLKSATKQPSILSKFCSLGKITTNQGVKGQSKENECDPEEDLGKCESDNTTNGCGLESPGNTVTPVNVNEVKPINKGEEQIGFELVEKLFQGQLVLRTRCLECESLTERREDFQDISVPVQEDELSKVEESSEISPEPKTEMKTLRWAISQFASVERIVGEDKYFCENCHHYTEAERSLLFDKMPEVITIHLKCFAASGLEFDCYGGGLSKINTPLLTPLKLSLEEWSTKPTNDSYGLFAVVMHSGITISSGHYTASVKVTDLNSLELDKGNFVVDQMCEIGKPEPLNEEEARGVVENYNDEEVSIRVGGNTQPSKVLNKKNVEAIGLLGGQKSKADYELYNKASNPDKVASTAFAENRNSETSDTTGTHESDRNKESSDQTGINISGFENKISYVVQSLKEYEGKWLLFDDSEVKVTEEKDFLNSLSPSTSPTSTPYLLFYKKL
Sequence of Cytochrome P450 3A4 (Homo sapiens) (P08684 whole entry, looked up): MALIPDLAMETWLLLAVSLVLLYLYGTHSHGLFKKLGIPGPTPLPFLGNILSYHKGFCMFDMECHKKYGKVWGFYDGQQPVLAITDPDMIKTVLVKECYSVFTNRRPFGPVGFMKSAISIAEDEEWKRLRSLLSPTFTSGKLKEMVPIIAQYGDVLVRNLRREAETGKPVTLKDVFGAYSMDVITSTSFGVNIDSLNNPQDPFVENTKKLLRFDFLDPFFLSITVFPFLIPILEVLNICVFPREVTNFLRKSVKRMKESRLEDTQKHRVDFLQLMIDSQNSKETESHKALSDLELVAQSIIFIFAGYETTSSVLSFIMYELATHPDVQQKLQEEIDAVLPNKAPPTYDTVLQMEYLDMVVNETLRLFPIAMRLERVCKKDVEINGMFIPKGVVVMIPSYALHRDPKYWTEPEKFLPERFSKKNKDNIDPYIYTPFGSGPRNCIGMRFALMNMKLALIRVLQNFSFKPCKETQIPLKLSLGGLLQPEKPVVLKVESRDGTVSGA

SMILES | Potency [1] | Potency [2] | Potency [3] | activity change, negative = inhibition [4] | max response [4, 7] [%] | max response [4, 8] [%] | Potency [5] | Potency [6]
OCC(O)C(O)[C@H](O[C@H]1OC(CO)C(O)C(O)C1O)[C@H](O)CO (stereo partly specified) | inactive | inactive | inactive | 3.91% (inactive) | 11.8 | 16 | inactive | 
OCc1ccccc1O[C@H]1OC(CO)C(O)C(O)C1O (stereo partly specified) | inactive |  | inactive | 3.66% (inactive) | 2.55 | 8.97 | inactive | 
COC(=O)/C(C)=C/CC12OC(C)(C)C3CC(C=C4C(=O)c5cc6c(c(CCC(C)(C)Cl)c5OC431)OC1(C)CCC(=C(C)C)C6C1)C2=O (stereo unspecified) | inactive |  | inactive | 14.1% (inactive) | 7.63 | 20.5 | inactive | 
O=C(Oc1cc(OC(=O)c2ccccc2)c2c(c1)OC(c1ccc(OC(=O)c3ccccc3)c(OC(=O)c3ccccc3)c1)[C@@H](OC(=O)c1ccccc1)C2)c1ccccc1 (stereo partly specified) | inactive | inactive | inactive | -8.04% (inactive) | 23.3 | 15.7 | inactive | 
C=C1C(N)CC2CC1C2(C)C (stereo unspecified) | inactive | inactive | inactive | 1.08% (inactive) | 14 | 14.9 | inactive | 
CC(C)(O)C1CC[C@@]2(C)C3CCC4[C@@]5(C)CCCC(C)(C)C5C(O)C[C@]4(C)[C@]3(C)CC[C@@H]12 (stereo partly specified) | inactive | inactive | inactive | 5.94% (inactive) | 19.9 | 27.3 | inactive | 
Cc1cn(C2CCC(CO)O2)c(=O)[nH]c1=O (stereo unspecified) | inactive | inactive | inactive | 4.05% (inactive) | 13.1 | 17.4 | inactive | 
CC1=CC2C(C(C)C)CCC(C)(O)C2CC1 (stereo unspecified) | inactive | inactive | inactive | -0.741% (inactive) | -7.33 | -6.55 | inactive | 
CC(=O)/C=C\C1[C@]2(C)CCCC(C)(C)C2CC[C@@]1(C)O (stereo partly specified) | inactive | inactive | inactive | 3.07% (inactive) | -10.9 | -8.32 | inactive | 
CC(=O)OCC1OC(n2c(Br)nc3c(=O)[nH]c(N)nc32)C(OC(C)=O)C1OC(C)=O (stereo unspecified) | inactive | inactive | inactive | 1.02% (inactive) | 9.1 | 10.5 | inactive | 
CN(C)C1C(=O)C(C(N)=O)=C(O)[C@@]2(O)C(=O)C3=C(O)c4c(O)ccc(Cl)c4C(O)[C@H]3C[C@@H]12 (stereo partly specified) | inactive | inactive | inactive | 5.54% (inactive) | 25.6 | 35.5 | inactive | 
C[C@@H]1/C(=N/O)CC2C[C@@H]1C2(C)C | inactive | inactive | inactive | 2.67% (inactive) | 9.02 | 13.7 | inactive | 
C[C@@]12CCC(O)C[C@H]1CCc1ccccc12 (stereo partly specified) | inactive | inactive | inactive | 1.53% (inactive) | 0.578 | 6.01 | inactive | 
COc1c(O)cc2c(c1O)C1OC(CO)C(O)[C@H](O)[C@H]1OC2=O (stereo partly specified) | inactive | inactive | inactive | 6.03% (inactive) | 7.39 | 14.2 | inactive | 
CC(=O)OCC(=O)[C@@]1(O)CCC2C3CCC4=CC(=O)CC[C@]4(C)C3C(O)C[C@]21C (stereo partly specified) | inactive | inactive | inactive | 7.11% (inactive) | 10.3 | 18.3 | inactive | 
Nc1nc2c(nc(Br)n2C2CC(O)C(CO)O2)c(=O)[nH]1 (stereo unspecified) | inactive | inactive | inactive | 3.88% (inactive) | 4.93 | 9.77 | inactive | 
COc1ccccc1/C=C\C(=O)O | inactive | inactive | inactive | -2.1% (inactive) | 4.2 | 4.2 | inactive | 
O=C(O)C1(O)CC(O)C(O)C(O)C1 (stereo unspecified) | inactive | inactive | inactive | 2.66% (inactive) | 9.62 | 14.4 | inactive | 
O=C(O)C(O)[C@@](O)(Cc1ccc(O)cc1)C(=O)O (stereo partly specified) | inactive | inactive | inactive | 5.41% (inactive) | 10.8 | 18.1 | inactive | 
CCCC(NC(C)C(=O)N1C(C(=O)O)CC2CCCCC21)C(=O)OCC (stereo unspecified) | inactive |  | inactive | 9% (inactive) | 4.3 | 11.7 | inactive | 
CC1C(=O)CCC2[C@]1(C)CCC1[C@]2(C)CC[C@@]2(C)C3CC(C)(C)CC[C@]3(C)CC[C@@]12C (stereo partly specified) | inactive | inactive | inactive | 2.51% (inactive) | 9.14 | 14.3 | inactive | 
CCC(C(N)=O)c1ccccc1 (stereo unspecified) | inactive | inactive | inactive | 9.01% (inactive) | 9.46 | 21.9 | inactive | 
OCC1O[C@@H](OC2C(O)C(CO)O[C@@]2(CO)O[C@@H]2OC(CO)C(O)C(O)C2O)C(O)C(O)C1O (stereo partly specified) | inactive | inactive | inactive | 4.82% (inactive) | 0.0409 | 4.57 | inactive | 
COc1ccc2c(=O)c(CC(=O)O)coc2c1 | inactive | inactive | inactive | 4.63% (inactive) | 9.56 | 14.8 | inactive | 

SMILES | Potency [1] | Potency [2] | Potency [3] | activity change, negative = inhibition [4] | max response [4, 7] [%] | max response [4, 8] [%] | Potency [5] | Potency [6]
CC1(C)OC2C(CO)OC(n3cnc4c(=O)[nH]c(N)nc43)C2O1 (stereo unspecified) | inactive | inactive | inactive | 4.01% (inactive) | 24 | 28 | inactive | 
[N-]=[N+]=NCC1OC(n2cnc3c(=O)[nH]c(N)nc32)C(O)C1O (stereo unspecified) | inactive | inactive | inactive | 4.07% (inactive) | 12.7 | 19.1 | inactive | 
[N-]=[N+]=Nc1nc2c(N)ncnc2n1C1OC(CO)C(O)C1O (stereo unspecified) | inactive |  | inactive | -16.2% (inactive) | 12.5 | 1.58 | inactive | 
COc1cc2c3cc1Oc1cc(ccc1O)CC1c4c(cc(OC)c(O)c4Oc4ccc(cc4)CC3N(C)CC2)CC[N+]1(C)C (stereo unspecified) | inactive | inactive | inactive | 4.12% (inactive) | -2.85 | 6.31 | inactive | 
NCCC(O)C(=O)NC1C[C@@H](N)[C@H](O[C@@H]2OC(CN)C(O)C(O)C2O)C(O)[C@H]1O[C@H]1OC(CO)C(O)C(N)C1O (stereo partly specified) | inactive |  | inactive | 7.58% (inactive) | 23.7 | 35.1 | inactive | 
NC(CSCSCC(N)C(=O)O)C(=O)O (stereo unspecified) | inactive | inactive | inactive | 1.54% (inactive) | 7.28 | 12.4 | inactive | 
CSc1ncnc2c1ncn2C1OC(CO)C(O)C1O (stereo unspecified) | inactive | inactive | inactive | -6.93% (inactive) | -18.3 | -24.7 | inactive | 
CC1(C)OC2C(CO)OC(n3cnc4c(=O)[nH]cnc43)C2O1 (stereo unspecified) | inactive |  | inactive | 1.95% (inactive) | 3.64 | 5.67 | inactive | 
NC(=O)c1ccc[n+]([C@@H]2OC(COP(=O)([O-])OP(=O)(O)OCC3OC(n4cnc5c(N)ncnc54)C(OP(=O)(O)O)C3O)C(O)C2O)c1 (stereo partly specified) | inactive | inactive | inactive | 5.09% (inactive) | 9.14 | 18.1 | inactive | 
CC(=O)OCC(=O)C1CCC2C3CC=C4CC(O)CC[C@@]4(C)C3CC[C@]12C (stereo partly specified) | inactive |  | inactive | 8.84% (inactive) | 22.6 | 38.3 | inactive | 
COc1c(O)cccc1O | inactive | inactive | inactive | 5.35% (inactive) | -1.6 | 5.81 | inactive | 
C=C[C@]1(C)CC(=O)[C@@]2(O)[C@@]3(C)C(O)CCC(C)(C)C3C(O)C(OC(C)=O)[C@@]2(C)O1 (stereo partly specified) |  | inactive | inactive | 3.86% (inactive) | 19.4 | 25.9 | inactive | inactive
CCCC1OC2CC3C4CCC5=CC(=O)C=CC5(C)C4C(O)CC3(C)[C@]2(C(=O)CO)O1 (stereo partly specified) |  | inactive | inactive | 8.38% (inactive) | 24.3 | 37.9 | inactive | inactive
COc1ccc(-c2cc(=O)c3c(O)c(OC)c(OC)c(OC)c3o2)cc1OC |  | inactive | inactive | -11% (inactive) | -6.36 | -17.8 | inactive | inactive
COC(=O)c1c(C)cc(OC)cc1O |  | inactive | inactive | 8.17% (inactive) | 10 | 23.5 | inactive | inactive
COc1cc2cc[n+]3cc4c(OC)c(OC)ccc4cc3c2cc1OC |  | inactive | inactive | 10.9% (inactive) | 22.9 | 39.6 | inactive | inactive
C=C1C(=O)OC2CC1C(OC(C)=O)CC(C)=CCCC(C)=CCC[C@@]2(C)O (stereo partly specified) |  | inactive | inactive | -0.0283% (inactive) | 10.1 | 14.3 | inactive | inactive
CS(=O)(=O)c1ccc(C(O)C(CO)NC(=O)C(Cl)Cl)cc1 (stereo unspecified) | inactive |  | inactive | 6.29% (inactive) | 3.52 | 13.6 | inactive | 
CC(=O)C1CCC2C3CC(C)C4=CC(=O)CC[C@@]4(C)C3C(O)C[C@@]12C (stereo partly specified) |  | inactive | inactive | 8.05% (inactive) | 8.18 | 24.3 | inactive | inactive
C=C1CCC(=O)C(C)CCC2C1CC2(C)C (stereo unspecified) |  | inactive | inactive | 1.2% (inactive) | 13.1 | 14.5 | inactive | inactive
CCOC(=O)CCC(=O)O[C@H]1C(O[C@@H]2C(C)[C@H](O[C@H]3C[C@@](C)(OC)C(O)C(C)O3)C(C)C(=O)OC(CC)[C@@](C)(O)C(O)[C@H](C)C(=O)C(C)C[C@]2(C)O)OC(C)CC1N(C)C (stereo partly specified) |  | inactive | inactive | -0.5% (inactive) | 3.86 | 3.45 | inactive | inactive
COC(=O)CC1C(C)(C)C(OC(C)=O)C2CC3=C4CC(=O)OC(c5ccoc5)[C@]4(C)CCC3[C@@]1(C)C2=O (stereo partly specified) |  | inactive | inactive | -5.96% (inactive) | 14.6 | 10 | inactive | inactive
Nc1nc2c(nc(Sc3ccc(Cl)cc3)n2C2OC(CO)C(O)C2O)c(=O)[nH]1 (stereo unspecified) |  | inactive | inactive | 5.03% (inactive) | 14.6 | 19.6 | inactive | inactive
